# Results filed as inconclusive are left out. Unmarked numbers belong to inactive results. Activity calls are given as the source filed them. Calls come from the whole dose curve; as a rule, active = well fitted inhibition curve with a large enough effect; inconclusive = small, poorly fitted or top-dose-only effect; inactive = flat fitted curve, though single readings scatter.
# Tested on: DFO2036
# Test: qHTS profiling for inhibitors of Plasmodium falciparum proliferation (AID 504749); note: nearly all actives have a fitted effect of over 60% in size;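 for activity, negative = inhibition: 0% = DMSO vehicle and full inhibition = artemisinin control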
# Conditions: P. falciparum in erythrocytes, SYBR Green DNA, 72 h; series mostly up to 28.7 µM; activity, negative = inhibition: at the top concentration
# From the text: NIH National Institute of Allergy and Infectious Diseases [NIAID] NIH Chemical Genomics Center [NCGC] MLPCN Grant: None Assay Provider: Xinzhuan Su, NIAID NCGC Assay Overview: Plasmodium falciparum is a virulent malarial parasite that kills 1-2 million people worldwide each year. Transmitted by mosquitoes, the sporozoite form of the parasite enters the blood stream to infect hepatocytes, where they become merozoites that infect red blood cells (erythrocytes). Within erythrocytes, merozoites begin a […] cycle of growth and division, after which the parasite is released to infect new red blood cells. Gametocytes, which form within erythrocytes as well, circulate in the bloodstream and are ingested by the mosquito, thereby completing the life cycle. To profile malarial isolates for differential chemical responses and to identify inhibitors of malarial growth, an assay that measures P. falciparum growth and replication within erythrocytes was employed. This assay uses a DNA binding fluorescent dye (SYBR Green) to detect parasite DNA following cell lysis. Because mature erythrocytes lack DNA, only Plasmodium-derived DNA is detected.
# NCGC Assay Protocol Summary: The SYBR Green viability assay was adapted from a method described previously (Plouffe et al., 2008). For screening 3 ul culture medium was dispensed into 1536 well black clear bottom plates (Aurora Biotechnologies) using a Multidrop Combi (Thermo Fisher Scientific Inc.), 23 nL compounds in DMSO were added by a pin tool (Kalypsys), and 5 ul of erythrocytes infected with P. falciparum (0.3% parasitemia, 2.5% hematocrit final concentration) were added. The plates were incubated at 37 C in a humidified incubator in 5% CO2 for 72 h, and 2 ul lysis buffer (20 mM Tris HCl, 10 mM EDTA, 0.16% saponin, 1.6% triton X, 10X SYBR Green I supplied as 10,000X […] by Invitrogen) was added to each well. The plates were mixed for 25 sec with gentle shaking and incubated overnight at room temperature in the dark. The following morning, fluorescence intensity at 485(14) nm excitation and 535(25) nm emission wavelengths was measured on an EnVision (Perkin Elmer) plate reader. Plate reads were normalized relative to the control inhibitor (0.29 uM artemisinin) and vehicle (DMSO) wells present on each plate and then corrected by an algorithm using vehicle-only control plates at the beginning and end of the compound plate stack.
# Potency is the fitted concentration of half-maximal effect.
SMILES,"activity, negative = inhibition",Potency
CO/N=C(\C(=O)N[C@@H]1C(=O)N2C(C(=O)[O-])=C(C[N+]3(C)CCCC3)CS[C@@H]12)c1csc(N)n1,7.13%,
O=C(O)[C@@H](S)[C@H](S)C(=O)O,,8.91 µM (active)
COc1cccc2c1C(=O)c1c(O)c3c(c(O)c1C2=O)C[C@](O)(C(=O)CO)C[C@@H]3O[C@H]1C[C@H](N)[C@@H](O)[C@H](C)O1,8.61%,
N[C@H](COP(=O)(O)O)C(=O)O,15.2%,
Cc1cn([C@H]2C[C@H](N=[N+]=[N-])[C@H](CO)O2)c(=O)[nH]c1=O,-1.65%,
C[C@@H]1C[C@H]2[C@H]3C[C@@H](F)C4=CC(=O)C=C[C@]4(C)[C@@]3(Cl)[C@@H](O)C[C@@]2(C)[C@@H]1C(=O)COC(=O)C(C)(C)C,1.02%,
C[C@]12CC[C@H]3c4ccc(O)cc4CC[C@@H]3[C@H]1CC[C@@H]2OC(=O)CCC1CCCC1,8.34%,
CC1(C)S[C@@H]2[C@H](NC(=O)Cc3ccccc3)C(=O)N2[C@@H]1C(=O)O,-0.209%,
CC1(C)[C@@H]2CC[C@]1(C)[C@@H](OC(=O)CSC#N)C2,6.6%,
N[C@@H](Cc1ccccc1)C(=O)O,11%,
O=C(O)[C@@H](O)[C@@H](O)[C@H](O)C(=O)CO,3.49%,
NS(=O)(=O)c1cc2c(cc1Cl)N[C@H](Cc1ccccc1)NS2(=O)=O,3.85%,
Cc1c(C(=O)O)c(O)cc2c1C(=O)c1c(O)c([C@H]3O[C@H](CO)[C@@H](O)[C@H](O)[C@H]3O)c(O)c(O)c1C2=O,13.3%,
COc1cc2nc(N(C)CCCNC(=O)[C@@H]3CCCO3)nc(N)c2cc1OC,1.41% [at 12.8 µM],
C[C@]12CC[C@H]3c4ccc(O)cc4CC[C@@H]3[C@H]1CC[C@@H]2OP(=O)(O)O,13.9%,
CC(C)(C)NC[C@@H](O)c1ccc(O)c(CO)n1,11.1%,
C[N+]1(C)[C@@H]2CC(OC(=O)[C@@H](CO)c3ccccc3)C[C@@H]1[C@H]1O[C@H]12 (stereo partly specified),-0.211%,
C(=C/c1ccccc1)/CN1CCN(C(c2ccccc2)c2ccccc2)CC1,2.14% [at 12.8 µM],
C=C1CC[C@H](O)C/C1=C/C=C1\CCC[C@]2(C)[C@@H]([C@H](C)CCCC(C)C)CC[C@@H]12,-21.9%,
C[C@H](CCC(=O)O)[C@H]1CC[C@@H]2[C@H]3[C@@H](C[C@@H](O)[C@]21C)[C@]1(C)CC[C@H](O)C[C@@H]1C[C@@H]3O,-5.36%,
CN(C)[C@H]1C(=O)C(C(=O)NCN2CCCC2)=C(O)[C@]2(O)C(=O)C3=C(O)c4c(O)cccc4[C@](C)(O)[C@H]3C[C@H]12,3.9%,
CC(=O)N1CCN(c2ccc(OC[C@@H]3CO[C@@](Cn4ccnc4)(c4ccc(Cl)cc4Cl)O3)cc2)CC1,-0.483%,
CCc1ccc2c(c1)N(C[C@H](C)CN(C)C)c1ccccc1S2,-2.44%,
C[C@H]1C[C@@H]2[C@H]3CCC4=CC(=O)C=C[C@@]4(C)[C@@]3(Cl)[C@@H](O)C[C@]2(C)[C@]1(OC(=O)c1ccco1)C(=O)CCl,,4.47 µM (active)
Cc1onc(-c2c(F)cccc2Cl)c1C(=O)N[C@@H]1C(=O)N2[C@H]1SC(C)(C)[C@H]2C(=O)O,8.86%,
CN1[C@@H]2CC(OC(=O)[C@@H](CO)c3ccccc3)C[C@@H]1[C@H]1O[C@H]12 (stereo partly specified),7.22%,

# Reference: PubChem BioAssay (NCATS)
